About 83,000 compounds went through this panel and 20% of them were active in at least one assay; those are over-represented in the sample as a whole.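 For each line, cells grew in 96-well plates with the test compound present at a single concentration for 48 hours.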 A number with no mark means an inactive call. Active and inactive are the calls of the source. Rule for the calls: active = growth percent below 10; inactive = the rest.
The compounds below were run on HCT-15 colon (assay: NCI-60 one-dose screen, 48 h (100 = growth as untreated, 0 = no growth, -100 = all killed)). Conditions: 10 µM unless noted.

SMILES	growth
N#Cc1c(NC(=O)c2ccc([N+](=O)[O-])o2)[n+]([O-])c2cc(F)c(F)cc2[n+]1[O-]	95.1%
CC(C)(C)OC(=O)N1C/C(=C\c2cccs2)C(=O)/C(=C/c2cccs2)C1	85.1%
CC(Cc1nnc(SCC(=O)Nc2ccc(I)cc2)n1N)c1ccccc1 (stereo unspecified)	103%
COC(=O)CC/C(C)=N\Nc1ccc([N+](=O)[O-])cc1	34.8%
COc1ccccc1OCC(=O)Nc1sc2c(c1C(N)=O)CCC2	83.1%
CC(=O)N1Cc2ccccc2C(C)Cc2cc(Cl)ccc21 (stereo unspecified)	105%
COc1ccc(/C(=N/O)c2cc(OC)c(OC)c(OC)c2)c(OC)c1N	24.5%
CC(C)CCC[C@@H](C)[C@H]1CC[C@H]2[C@@H]3CC[C@H]4C/C(=N/O)CC[C@]4(C)[C@H]3CC[C@]12C	111%
C/C(=N\NC(=O)CC#N)c1cc2cc(Cl)ccc2o1	94.7%
CCC#CC[C@H]1C/C=C2/C(=O)C=C[C@@H]2C/C=C\CCCC(=O)O1	-6.01% (active)
Cc1cc(C(=O)O)c(N)c(C)n1	100%
CCCCCCOc1ccc(C2(Cl)c3ccccc3N(C)c3ccccc32)cc1	44.7%
CC(C)N(Cc1ccc(CN(C(=O)CCl)C(C)C)cc1)C(=O)CCl	0.15% (active)
COc1cc(-n2nc(C(=O)Nc3ccc(C(=O)O)cc3)nc2-c2ccccc2)cc(OC)c1OC	89.3%
NC(=O)NNC(=O)c1ccccc1	97.6%
CC1Cc2c(N(C)C)ncnc2N(C)c2ccc(O)cc21 (stereo unspecified)	50.5%
O=S(=O)(NCCCNc1cc(-c2cn(-c3ccccc3)nc2-c2cccc(O)c2)ccn1)c1ccc(C(F)(F)F)cc1	5.17% (active)
Cc1ccc(S(=O)(=O)N2CCC(C(=O)Nc3ccc(F)cc3F)CC2)cc1	103%
COc1ccc2c(c1)NC(=O)CN2c1nc(NC2CC2)nc2ccccc12	10.5%

SMILES	growth
C=C1C(=O)O[C@H]2[C@H]1CC/C(COC(=O)NCCc1cccc(OC)c1)=C\CC[C@@]1(C)O[C@@H]21	5.34% (active)
COc1cc(-c2csc(NC(=O)c3cc(C(F)(F)F)cc(C(F)(F)F)c3)n2)cc(OC)c1OC	15.6%
Clc1nc(Cl)c2ncn(C/C=C/Cn3cnc4c(Cl)nc(Cl)nc43)c2n1	50.1%
Cc1ccc2c(c1)C(C)Cc1c(ncnc1-n1cnc3ccccc31)N2C (stereo unspecified)	12.3%
CCN(CC)S(=O)(=O)c1ccc2[nH]c(=O)cc(C(=O)Nc3ccc(OC)cc3OC)c2c1	106%
COC(=O)CCCCCN=Cc1c(O)c(O)c(C(C)C)c2cc(C)c(-c3c(C)cc4c(C(C)C)c(O)c(O)c(C=NCCCCCC(=O)OC)c4c3O)c(O)c12	17.2%
CCC(=O)Oc1ccc2c(c1)CC[C@@H]1[C@@H]2CC[C@]2(C)C[C@H](OC(=O)CC)C[C@@H]12	38.9%
C=C1C(=O)O[C@H]2[C@H]1CC/C(COC(=O)NCc1cc(OC)cc(OC)c1)=C\CC[C@@]1(C)O[C@@H]21	1.86% (active)
O=C(Nc1ccc(I)cc1)c1cc([N+](=O)[O-])ccc1O	36.7%
O=C(CNC(=O)c1cccc2ccccc12)Nc1ccccc1Oc1ccccc1	8.09% (active)
O=C(/C=C/CN1CCOCC1)Nc1cc2c(Nc3ccc(F)c(Cl)c3F)ncnc2cc1OCCOC(F)F	38.1%
O=C(NCCc1c[nH]c2ccccc12)C1Cc2ccccc2CN1C(=O)c1ccco1 (stereo unspecified)	111%
Nc1cc2c(cc1N)-c1cc(N)c(N)cc1C2	97.4%
COc1ccc(/C(=N\O)c2cc(OC)c(OC)c(OC)c2)c(OC)c1N	11.3%
CCC(c1ccc(OC)cc1)C(CC)c1ccc(O)c(CN2CCCC2)c1 (stereo unspecified)	1.62% (active)
CC(C)(C)c1cc(-c2nc3ccc(N4CCN(CCO)CC4)cc3[nH]2)cc(C(C)(C)C)c1O	-14.4% (active)
OCc1c(-c2ccccc2)nc2sccn12	97.2%
O=C(OCCCCOC(=O)n1cnc2ccccc21)n1cnc2ccccc21	103%
OC1CC2c3ccccc3C1c1ccccc12 (stereo unspecified)	106%

Each compound was assayed on HT29 colon in the same assay as above. Conditions: 10 µM unless noted.

SMILES	growth
N#Cc1c(NC(=O)c2ccc([N+](=O)[O-])o2)[n+]([O-])c2cc(F)c(F)cc2[n+]1[O-]	102%
CC(C)(C)OC(=O)N1C/C(=C\c2cccs2)C(=O)/C(=C/c2cccs2)C1	86.4%
CC(Cc1nnc(SCC(=O)Nc2ccc(I)cc2)n1N)c1ccccc1 (stereo unspecified)	111%
COC(=O)CC/C(C)=N\Nc1ccc([N+](=O)[O-])cc1	46.6%
COc1ccccc1OCC(=O)Nc1sc2c(c1C(N)=O)CCC2	74.1%
CC(=O)N1Cc2ccccc2C(C)Cc2cc(Cl)ccc21 (stereo unspecified)	97.6%
COc1ccc(/C(=N/O)c2cc(OC)c(OC)c(OC)c2)c(OC)c1N	13.7%
CC(C)CCC[C@@H](C)[C@H]1CC[C@H]2[C@@H]3CC[C@H]4C/C(=N/O)CC[C@]4(C)[C@H]3CC[C@]12C	105%
C/C(=N\NC(=O)CC#N)c1cc2cc(Cl)ccc2o1	97.2%
CCC#CC[C@H]1C/C=C2/C(=O)C=C[C@@H]2C/C=C\CCCC(=O)O1	-15.8% (active)
Cc1cc(C(=O)O)c(N)c(C)n1	112%
CCCCCCOc1ccc(C2(Cl)c3ccccc3N(C)c3ccccc32)cc1	35.1%
CC(C)N(Cc1ccc(CN(C(=O)CCl)C(C)C)cc1)C(=O)CCl	-49.7% (active)
COc1cc(-n2nc(C(=O)Nc3ccc(C(=O)O)cc3)nc2-c2ccccc2)cc(OC)c1OC	103%
NC(=O)NNC(=O)c1ccccc1	113%
CC1Cc2c(N(C)C)ncnc2N(C)c2ccc(O)cc21 (stereo unspecified)	97.8%
O=S(=O)(NCCCNc1cc(-c2cn(-c3ccccc3)nc2-c2cccc(O)c2)ccn1)c1ccc(C(F)(F)F)cc1	2.83% (active)
Cc1ccc(S(=O)(=O)N2CCC(C(=O)Nc3ccc(F)cc3F)CC2)cc1	75.5%
COc1ccc2c(c1)NC(=O)CN2c1nc(NC2CC2)nc2ccccc12	3.45% (active)

SMILES	growth
C=C1C(=O)O[C@H]2[C@H]1CC/C(COC(=O)NCCc1cccc(OC)c1)=C\CC[C@@]1(C)O[C@@H]21	1.86% (active)
COc1cc(-c2csc(NC(=O)c3cc(C(F)(F)F)cc(C(F)(F)F)c3)n2)cc(OC)c1OC	21.3%
Clc1nc(Cl)c2ncn(C/C=C/Cn3cnc4c(Cl)nc(Cl)nc43)c2n1	48%
Cc1ccc2c(c1)C(C)Cc1c(ncnc1-n1cnc3ccccc31)N2C (stereo unspecified)	4.56% (active)
CCN(CC)S(=O)(=O)c1ccc2[nH]c(=O)cc(C(=O)Nc3ccc(OC)cc3OC)c2c1	126%
COC(=O)CCCCCN=Cc1c(O)c(O)c(C(C)C)c2cc(C)c(-c3c(C)cc4c(C(C)C)c(O)c(O)c(C=NCCCCCC(=O)OC)c4c3O)c(O)c12	4.21% (active)
CCC(=O)Oc1ccc2c(c1)CC[C@@H]1[C@@H]2CC[C@]2(C)C[C@H](OC(=O)CC)C[C@@H]12	110%
C=C1C(=O)O[C@H]2[C@H]1CC/C(COC(=O)NCc1cc(OC)cc(OC)c1)=C\CC[C@@]1(C)O[C@@H]21	-40.2% (active)
O=C(Nc1ccc(I)cc1)c1cc([N+](=O)[O-])ccc1O	48.7%
O=C(CNC(=O)c1cccc2ccccc12)Nc1ccccc1Oc1ccccc1	1.97% (active)
O=C(/C=C/CN1CCOCC1)Nc1cc2c(Nc3ccc(F)c(Cl)c3F)ncnc2cc1OCCOC(F)F	43.3%
O=C(NCCc1c[nH]c2ccccc12)C1Cc2ccccc2CN1C(=O)c1ccco1 (stereo unspecified)	114%
Nc1cc2c(cc1N)-c1cc(N)c(N)cc1C2	107%
COc1ccc(/C(=N\O)c2cc(OC)c(OC)c(OC)c2)c(OC)c1N	4.28% (active)
CCC(c1ccc(OC)cc1)C(CC)c1ccc(O)c(CN2CCCC2)c1 (stereo unspecified)	4.26% (active)
CC(C)(C)c1cc(-c2nc3ccc(N4CCN(CCO)CC4)cc3[nH]2)cc(C(C)(C)C)c1O	4.47% (active)
OCc1c(-c2ccccc2)nc2sccn12	109%
O=C(OCCCCOC(=O)n1cnc2ccccc21)n1cnc2ccccc21	97%
OC1CC2c3ccccc3C1c1ccccc12 (stereo unspecified)	110%
